Source: PubChem BioAssay (NCATS)
Results filed as inconclusive are left out. Entries that show only a call come without a potency. Calls of active or inactive are those of the source. Calls follow the shape of the dose curve; as a rule, active = well fitted inhibition curve with a large enough effect; inconclusive = small, poorly fitted or top-dose-only effect; inactive = flat fitted curve, though single readings scatter. Non-standard residues stand in square brackets, D forms with d. Residues, ends and D or L forms follow the SMILES beside them. Orn = NCCC[C@H](N)C(=O)O

molecular target: Voltage-gated inwardly rectifying potassium channel KCNH2 (Homo sapiens) (UniProt Q12809); test: qHTS Assay for Small Molecule Inhibitors of the Human hERG Channel Activity (AID 588834); conditions: U2OS BacMam hERG, FluxOR thallium flux fluorescence; series mostly up to 46.1 µM;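 also: lower thallium flux fluorescence means stronger hERG block; nearly all actives have a fitted effect of over 50% in size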
Sequence (Q12809 whole entry, looked up): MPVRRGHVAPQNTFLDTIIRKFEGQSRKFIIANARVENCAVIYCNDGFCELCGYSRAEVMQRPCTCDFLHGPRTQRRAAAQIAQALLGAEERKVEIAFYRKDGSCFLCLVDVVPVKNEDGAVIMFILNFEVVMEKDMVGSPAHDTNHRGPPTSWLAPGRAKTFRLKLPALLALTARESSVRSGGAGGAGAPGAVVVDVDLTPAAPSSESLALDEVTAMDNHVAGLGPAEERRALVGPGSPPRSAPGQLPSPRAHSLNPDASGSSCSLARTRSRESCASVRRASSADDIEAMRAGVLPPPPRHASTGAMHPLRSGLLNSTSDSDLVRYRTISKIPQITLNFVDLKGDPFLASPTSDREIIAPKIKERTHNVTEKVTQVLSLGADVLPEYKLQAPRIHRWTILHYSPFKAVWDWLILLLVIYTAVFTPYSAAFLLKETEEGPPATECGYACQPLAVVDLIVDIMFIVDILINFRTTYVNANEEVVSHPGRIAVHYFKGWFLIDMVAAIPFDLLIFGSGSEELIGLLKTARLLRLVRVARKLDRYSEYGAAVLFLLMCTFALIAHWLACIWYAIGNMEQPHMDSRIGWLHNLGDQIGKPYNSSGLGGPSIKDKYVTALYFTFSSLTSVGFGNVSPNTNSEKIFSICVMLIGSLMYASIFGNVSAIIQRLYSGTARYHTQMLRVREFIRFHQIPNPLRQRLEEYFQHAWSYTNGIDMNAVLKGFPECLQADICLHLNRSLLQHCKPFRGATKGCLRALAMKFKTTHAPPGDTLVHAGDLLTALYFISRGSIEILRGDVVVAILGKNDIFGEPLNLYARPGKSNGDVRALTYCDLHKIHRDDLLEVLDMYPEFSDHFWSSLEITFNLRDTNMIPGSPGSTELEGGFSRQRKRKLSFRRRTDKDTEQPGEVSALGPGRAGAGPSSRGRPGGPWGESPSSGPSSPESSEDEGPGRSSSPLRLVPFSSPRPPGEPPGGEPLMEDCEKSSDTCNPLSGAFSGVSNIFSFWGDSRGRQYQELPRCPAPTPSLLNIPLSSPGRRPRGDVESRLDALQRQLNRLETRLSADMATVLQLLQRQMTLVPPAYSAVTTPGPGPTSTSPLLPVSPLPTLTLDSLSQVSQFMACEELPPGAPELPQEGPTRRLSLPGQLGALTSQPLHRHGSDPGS
Procedure, shortened: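 Thallium-flux (FluxOR) read-out on FDSS: fluorescence read 10 s before and 2 min after stimulation buffer. hERG-BacMam-transduced U2OS cells, compound exposure about 10 min. AC50 by standard Hill equation.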
Potency is read from the fitted curve at half-maximal effect.

SMILES	Potency
CC[C@H]1OC(=O)[C@H](C)[C@@H](O[C@H]2C[C@@](C)(OC)[C@@H](O)[C@H](C)O2)[C@H](C)[C@@H](O[C@@H]2O[C@H](C)C[C@H](N(C)C)[C@H]2O)[C@](C)(O)C[C@@H](C)/C(=N\OCOCCOC)[C@H](C)[C@@H](O)[C@]1(C)O	inactive
CCOC(=O)C1=CC2(CC)CCCN3CCc4c(n1c1ccccc41)C32 (stereo not given)	0.0891 µM (active)
CCC(=O)OCC(=O)[C@@]1(OC(=O)CC)[C@H](C)C[C@H]2[C@H]3[C@H]([C@@H](O)C[C@@]21C)[C@@]1(C)C=CC(=O)C=C1C[C@H]3Cl	inactive
CCCC(=O)O[C@]1(C(=O)COC(C)=O)CC[C@H]2[C@@H]3C[C@H](F)C4=CC(=O)C=C[C@]4(C)[C@@]3(F)[C@@H](O)C[C@@]21C	inactive
COc1cc(-c2ccc(-[n+]3nc(-c4ccccc4)nn3-c3ccc([N+](=O)[O-])cc3)c(OC)c2)ccc1-[n+]1nc(-c2ccccc2)nn1-c1ccc([N+](=O)[O-])cc1	inactive
CCCC(=O)Nc1ncnc2c1ncn2C1OC2COP(=O)(O)OC2C1OC(=O)CCC (stereo not given)	inactive
CC[C@H]1OC(=O)C[C@@H](O)[C@H](C)[C@@H](O[C@@H]2O[C@H](C)[C@@H](O)[C@H](N(C)C)[C@H]2O)[C@@H](CCN2C[C@H](C)C[C@H](C)C2)C[C@@H](C)C(=O)/C=C/C(C)=C/[C@@H]1CO[C@@H]1O[C@H](C)[C@@H](O)[C@@H](OC)[C@H]1OC	inactive
CC(NNC(=O)c1ccccc1)c1ccccc1 (stereo not given)	inactive
CC1=C(/C=C/C(C)=C/C=C/C(C)=C/C=C/C=C(C)/C=C/C=C(C)/C=C/C2=C(C)C(=O)CCC2(C)C)C(C)(C)CCC1=O	inactive
COc1ccc(C[C@H](N)C(=O)N[C@H]2[C@@H](O)[C@H](n3cnc4c(N(C)C)ncnc43)O[C@@H]2CO)cc1	inactive
CCc1ccc2c(c1)N(CC(C)CN(C)C)c1ccccc1S2 (stereo not given)	7.94 µM (active)
CC(=O)Oc1c(C)cc(OCC(O)CNC(C)C)c(C)c1C (stereo not given)	inactive
COc1cc([C@@H]2c3cc4c(cc3[C@@H](O[C@@H]3O[C@@H]5CO[C@@H](C)O[C@H]5[C@H](O)[C@H]3O)[C@H]3COC(=O)[C@H]23)OCO4)cc(OC)c1O	inactive
C[C@]12O[C@H](C[C@]1(O)CO)n1c3ccccc3c3c4c(c5c6ccccc6n2c5c31)CNC4=O	inactive
COC(=O)[C@H]1[C@H]2C[C@@H]3c4[nH]c5ccccc5c4CCN3C[C@H]2C[C@@H](OC(=O)c2cc(OC)c(OC)c(OC)c2)[C@@H]1OC	0.355 µM (active)
NC(=O)c1ncn(C2OC(CO)C(O)C2O)n1 (stereo not given)	inactive
CC(C)C(=O)OCC(=O)[C@@]12O[C@H](C3CCCCC3)O[C@@H]1C[C@H]1[C@@H]3CCC4=CC(=O)C=C[C@]4(C)[C@H]3[C@@H](O)C[C@@]12C	3.98 µM (active)
CCCCCCCCCCCCCCCC(=O)OCC(COC(=O)CCCCCCCCCCCCCCC)OC(=O)CCCCCCCCCCCCCCC	inactive
CO[C@@H]1[C@@H](O[C@@H]2O[C@H](C)[C@@H](O[C@H]3C[C@@](C)(O)[C@@H](O)[C@H](C)O3)[C@H](N(C)C)[C@H]2O)[C@@H](CC=O)C[C@@H](C)[C@@H](O[C@@H]2CC[C@H](N(C)C)[C@@H](C)O2)/C=C/C=C/C[C@@H](C)OC(=O)C[C@H]1O	inactive
C#CCOc1ccc2c(C)cc(=O)oc2c1	inactive
CC(C)C[C@@H]1NC(=O)[C@H](CCCN)NC(=O)[C@H](C(C)C)NC(=O)[C@@H]2CCCN2C(=O)[C@@H](Cc2ccccc2)NC(=O)[C@H](CC(C)C)NC(=O)[C@H](CCCN)NC(=O)[C@H](C(C)C)NC(=O)[C@@H]2CCCN2C(=O)[C@@H](Cc2ccccc2)NC1=O (cyclo(V[Orn]L[dF]PV[Orn]L[dF]P))	inactive
NCc1ccccc1CC(=O)N[C@@H]1C(=O)N2C(C(=O)O)=C(CSc3nnnn3CC(=O)O)CS[C@H]12	inactive
Nc1c(Br)cc(Br)cc1CNC1CCC(O)CC1 (stereo not given)	inactive
CCCCC(=O)N(Cc1ccc(-c2ccccc2-c2nn[nH]n2)cc1)[C@@H](C(=O)O)C(C)C	inactive
C=C(NC(=O)C(=C)NC(=O)c1csc(C2=N[C@@H]3c4csc(n4)[C@H]4NC(=O)c5csc(n5)[C@H]([C@](C)(O)[C@@H](C)O)NC(=O)[C@H]5CSC(=N5)C(=CC)NC(=O)C([C@@H](C)O)NC(=O)c5csc(n5)[C@]3(CC2)NC(=O)[C@H](C)NC(=O)C(=C)NC(=O)[C@H](C)NC(=O)C([C@@H](C)CC)NC2C=Cc3c([C@H](C)O)cc(nc3C2O)C(=O)O[C@@H]4C)n1)C(N)=O (stereo not given in full)	inactive
